Our source for the Potency values is PubChem BioAssay (Tox21).

A short description of experiment [1]: Nuclear factor erythroid 2-related factor 2/antioxidant responsive element (Nrf2/ARE) small molecule agonists: qHTS cell viability counter screen in human keratinocytes (AID 1919968; active = well fitted curve in the direction sought with a large enough effect in the repeat runs; an effect the other way counts as inactive or inconclusive; note: nearly all actives have a fitted effect of over 55% in size). A digest of the protocol: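 Cytotoxicity was multiplexed with the Nrf2/ARE luciferase assay in the same wells. Stably transfected HaCaT keratinocytes were treated with test compounds for 23 h at 37 C. Cell viability was then measured by CellTiter-Fluor fluorescence.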

Experiment [2] is described as follows: Nuclear factor erythroid 2-related factor 2/antioxidant responsive element (Nrf2/ARE) small molecule agonists: luciferase reporter gene qHTS assay in human keratinocytes (AID 1919969). Note: nearly all actives have a fitted effect of over 35% in size. Note: potency is the fitted concentration of half-maximal effect.
Experiment [3] has as its target Gonadotropin-releasing hormone receptor (Homo sapiens) (UniProt P30968). As to the kind of experiment: Human gonadotropin-releasing hormone receptor (GnRHR) small molecule agonists, calcium flux assay in GnRHR-HEK293 cells (AID 1920063). Note: nearly all actives have a fitted effect of over 35% in size. The gist of the method: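 Agonist activity was measured as intracellular calcium flux in HEK293 cells engineered to stably express human GnRHR. After dye loading for 1 hour at 37 C, compounds in DMSO were added and fluorescence was followed for 3 minutes.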

Experiment [4] concerns the target KiSS-1 receptor (Homo sapiens) (UniProt Q969F8). As to the kind of experiment: Human kisspeptin (KISS1R) small molecule agonists, calcium flux assay in KISS1R-HEK293 cells (AID 1920064; active = well fitted curve in the direction sought with a large enough effect in the repeat runs; an effect the other way counts as inactive or inconclusive). A digest of the protocol:
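Agonist activity is monitored as intracellular calcium rise in engineered HEK293 cells carrying human KISS1R. Cells are dye-loaded for 1 h at 37 C before compound addition, and fluorescence is recorded for 3 min.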

The nature of experiment [5]: G protein-coupled receptor (GPCR) small molecule agonists, calcium flux assay: HEK293 wild type cell line counter screen (AID 1920065). The gist of the method:
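Seed cells, incubate 18 h (37 C, 5% CO2); add calcium dye, 1 h at 37 C; pin-transfer compounds, ATP control or DMSO; read fluorescence 480/540 nm each second for 3 min.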

Experiment [6] in a line: p53 small molecule agonists, cell-based qHTS assay with human liver microsomes (AID 1963577).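 Note: p53 response element beta-lactamase reporter cells with liver microsomes plus NADPH.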 The gist of the method: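 Reporter activation was measured by LiveBLAzer fluorescence intensity in p53RE-bla cells, which had been exposed to compounds for 16 h at 37 C alongside 0.5 mg/mL human liver microsomes and 0.5 mg/mL NADPH (final concentrations).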
Experiment [7] can be described thus: p53 small molecule agonists, cell-based qHTS assay with rat liver microsomes (AID 1963578). The gist of the method: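 Compound in DMSO added to p53RE-bla cells 5 h post-plating; rat microsomes/NADPH 0.5 mg/mL final; 16 h, 37 C; LiveBLAzer 2 h RT.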
Experiment [8] can be described thus: p53 small molecule agonists, cell-based qHTS assay with human liver microsomes: qHTS cell viability counter screen (AID 1963579). Note: nearly all actives have a fitted effect of over 45% in size. A digest of the protocol:
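HLM-supplemented (0.5 mg/mL final) and NADPH-supplemented (0.5 mg/mL final) p53RE-bla cultures, 4,000 cells per well, were dosed with compounds in DMSO for 16 h at 37 C; luminescent ATP detection (CellTiter-Glo, 30 min, room temperature) quantified surviving cells.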

Experiment [9] in a line: p53 small molecule agonists, cell-based qHTS assay with rat liver microsomes: qHTS cell viability counter screen (AID 1963580). Note: nearly all actives have a fitted effect of over 45% in size. A digest of the protocol:
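Cytotoxicity counter screen: intracellular ATP measured by CellTiter-Glo luminescence in the same wells as the beta-lactamase reporter read, on HCT-116 p53RE-bla cells exposed 16 h at 37 C to compounds with rat liver microsomes and NADPH, each 0.5 mg/mL final.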

Experiment [10] can be described thus: p53 small molecule agonists, cell-based qHTS assay: qHTS cell viability counter screen (AID 1963581). Note: nearly all actives have a fitted effect of over 45% in size. The gist of the method:
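Viability was counter-screened in parallel with the p53 agonist reporter by measuring intracellular ATP luminescence in the same HCT-116 p53RE-bla wells after 16 h compound treatment at 37 C.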

The nature of experiment [11]: p53 small molecule agonists, cell-based qHTS assay (AID 1963582; active = well fitted activation curve with a large enough effect in the signal ratio in the repeat runs, not every such curve was filed as active; the % refers to the signal ratio). The gist of the method: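 Cells carrying a p53-responsive bla reporter are treated with test compounds for 16 h at 37 C; beta-lactamase activity is then detected with LiveBLAzer B/G FRET substrate after 2 h at room temperature.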
Experiment [12] concerns the target 5-hydroxytryptamine receptor 2A (Homo sapiens) (UniProt P28223). As to the kind of experiment: 5-hydroxytryptamine receptor 2A (HTR2A) small molecule antagonists, cell-based qHTS assay (AID 1963586). Note: nearly all actives have a fitted effect of over 45% in size. The gist of the method:
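CHO cells stably expressing human HTR2A were plated for 18 h at 37 C, then loaded with calcium dye for 1 h. Compounds were preincubated 5 min at room temperature before DOI (4 nM solution) was added. Kinetic fluorescence was read for 3 min.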

Experiment [13] deals with Muscarinic acetylcholine receptor M1 (Homo sapiens) (UniProt P11229). As to the kind of experiment: Cholinergic receptor muscarinic 1 (CHRM1) small molecule antagonists, cell-based qHTS assay (AID 1963588). Note: nearly all actives have a fitted effect of over 40% in size. The gist of the method:
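Compounds were tested at 15 concentrations in three independent runs. Dye-loaded CHRM1-CHO cells were exposed 5 min at room temperature before stimulation by acetylcholine added at 50nM. Intracellular calcium was read kinetically on FDSS for 3 min.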

The target is the same in experiment [14]. As to the kind of experiment: Cholinergic receptor muscarinic 1 (CHRM1) small molecule agonists, cell-based qHTS assay (AID 1963589). Note: nearly all actives have a fitted effect of over 35% in size. A digest of the protocol:
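Cells were plated and incubated 18 h at 37 C/5% CO2, loaded with calcium dye for 1 h at 37 C, then treated with compounds in DMSO. Fluorescence was recorded kinetically at 1 sec intervals.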

Experiment [15] can be described thus: cAMP Responsive Elements (CRE) small molecule agonists, cell-based qHTS assay (AID 1963590). The gist of the method:
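Cells carrying a CRE-driven beta-lactamase reporter (HEK 293T) are seeded, incubated overnight (18 h), and treated with test compounds for 3 h at 37 C; reporter activity is then detected with a FRET substrate after 2 h at room temperature.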

Experiment [16] in a line: cAMP Responsive Elements (CRE) small molecule antagonists, cell-based qHTS assay (AID 1963591; active = well fitted inhibition curve with a large enough effect in the signal ratio in the repeat runs, not every such curve was filed as active; the % refers to the signal ratio). A digest of the protocol:
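Cells (CRE-bla HEK 293T, DMEM with 10% dialyzed FBS and 25 mM HEPES) are seeded and incubated 18 h. Compounds are added with NKH477 agonist at 0.25 uM final for 3 h, then FRET substrate for 2 h.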

The target in experiment [17] is Beta-2 adrenergic receptor (Homo sapiens) (UniProt P07550). As to the kind of experiment: Adrenergic beta2 receptor (ADRB2) small molecule antagonists, cell-based qHTS assay (AID 1963592). Note: series mostly up to about 92 µM; nearly all actives have a fitted effect of over 50% in size. A digest of the protocol: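 Assay format: CHO-ADRB2 cells, 18-20hr seeding at 37C/5% CO2, then compound plus 1nM isoproterenol agonist mix for 0.5hr RT. Homogeneous time-resolved fluorescence cAMP detection after 1hr, expressed as 665/615 nm ratio.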
Beta-2 adrenergic receptor (Homo sapiens), sequence (P07550 whole entry, looked up): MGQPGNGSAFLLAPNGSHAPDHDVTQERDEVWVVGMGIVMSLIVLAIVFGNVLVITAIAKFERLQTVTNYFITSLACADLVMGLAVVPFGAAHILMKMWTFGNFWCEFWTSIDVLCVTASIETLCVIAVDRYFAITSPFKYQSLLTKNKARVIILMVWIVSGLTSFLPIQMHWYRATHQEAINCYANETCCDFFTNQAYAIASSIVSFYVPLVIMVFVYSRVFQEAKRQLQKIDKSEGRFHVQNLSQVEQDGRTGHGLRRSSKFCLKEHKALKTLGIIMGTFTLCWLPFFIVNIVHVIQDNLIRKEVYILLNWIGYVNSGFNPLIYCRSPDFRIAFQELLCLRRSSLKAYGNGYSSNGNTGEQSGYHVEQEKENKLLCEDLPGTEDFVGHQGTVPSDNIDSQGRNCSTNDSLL

For experiment [18], the target named is D(2) dopamine receptor (Homo sapiens) (UniProt P14416). As to the kind of experiment: Dopamine D2 receptor (DRD2) small molecule agonists, cell-based qHTS assay (AID 1963594). Note: nearly all actives have a fitted effect of over 35% in size. A digest of the protocol: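 HEK293 cells stably expressing human DRD2, pre-treated with PDE inhibitor Ro20-1724 (0.1 mM final) and compound 10 min at room temperature, then stimulated with NKH477 (200nM […]) for 30 min. cAMP read by HTRF (665/620 nm).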
D(2) dopamine receptor (Homo sapiens), sequence (P14416 whole entry, looked up): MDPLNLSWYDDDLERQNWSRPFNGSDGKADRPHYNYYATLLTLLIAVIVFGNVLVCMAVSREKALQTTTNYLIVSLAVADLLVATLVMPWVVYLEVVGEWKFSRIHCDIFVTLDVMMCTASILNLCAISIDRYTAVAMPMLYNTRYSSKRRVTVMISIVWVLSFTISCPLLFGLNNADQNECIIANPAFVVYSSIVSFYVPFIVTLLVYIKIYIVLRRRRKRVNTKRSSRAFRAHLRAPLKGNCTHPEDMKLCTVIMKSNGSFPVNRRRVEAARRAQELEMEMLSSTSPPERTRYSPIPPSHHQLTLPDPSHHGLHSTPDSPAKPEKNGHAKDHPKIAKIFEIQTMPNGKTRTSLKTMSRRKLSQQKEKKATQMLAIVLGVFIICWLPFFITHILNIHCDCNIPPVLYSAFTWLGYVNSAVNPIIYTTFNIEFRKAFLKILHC

For experiment [19] the target is unchanged. As to the kind of experiment: Dopamine D2 receptor (DRD2) small molecule antagonists, cell-based qHTS assay (AID 1963595; active = well fitted inhibition curve with a large enough effect in the signal ratio in the repeat runs, with a control signal flat; the % refers to the signal ratio). A digest of the protocol:
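In this cell-based antagonist screen, compounds act for 10 min at room temperature before a 30 min challenge with 12 nM quinpirole and 200 nM NKH477. cAMP is quantified by HTRF competition in DRD2-HEK293 cells containing 0.1 mM Ro20-1724.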

Experiment [20] deals with 5-hydroxytryptamine receptor 2A (Homo sapiens) (UniProt P28223). As to the kind of experiment: 5-hydroxytryptamine receptor 2A (HTR2A) small molecule agonists, cell-based qHTS assay (AID 1963587). Note: nearly all actives have a fitted effect of over 30% in size. The gist of the method:
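CHO cells stably expressing human HTR2A, plated 18 h, loaded with calcium dye 1 h at 37 C. Agonist mode: compounds added and intracellular calcium fluorescence recorded kinetically for 2 min at 1 sec intervals.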

Inconclusive results are not listed. Active and inactive are the calls of the source. Unless noted, calls come from the whole dose curve.

5-hydroxytryptamine receptor 2A (Homo sapiens), sequence (P28223 whole entry, looked up): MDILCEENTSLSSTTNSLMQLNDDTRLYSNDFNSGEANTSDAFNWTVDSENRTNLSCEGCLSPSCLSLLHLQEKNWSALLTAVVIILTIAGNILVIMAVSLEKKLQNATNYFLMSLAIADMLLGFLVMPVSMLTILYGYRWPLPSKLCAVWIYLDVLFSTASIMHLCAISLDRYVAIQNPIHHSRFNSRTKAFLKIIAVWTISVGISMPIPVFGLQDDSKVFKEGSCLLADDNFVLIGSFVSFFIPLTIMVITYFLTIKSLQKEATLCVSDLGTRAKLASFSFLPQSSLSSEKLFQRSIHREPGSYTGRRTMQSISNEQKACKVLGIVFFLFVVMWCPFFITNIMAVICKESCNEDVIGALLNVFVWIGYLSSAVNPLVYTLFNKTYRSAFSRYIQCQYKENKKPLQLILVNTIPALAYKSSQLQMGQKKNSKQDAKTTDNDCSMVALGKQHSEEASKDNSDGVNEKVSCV
Muscarinic acetylcholine receptor M1 (Homo sapiens), sequence (P11229 whole entry, looked up): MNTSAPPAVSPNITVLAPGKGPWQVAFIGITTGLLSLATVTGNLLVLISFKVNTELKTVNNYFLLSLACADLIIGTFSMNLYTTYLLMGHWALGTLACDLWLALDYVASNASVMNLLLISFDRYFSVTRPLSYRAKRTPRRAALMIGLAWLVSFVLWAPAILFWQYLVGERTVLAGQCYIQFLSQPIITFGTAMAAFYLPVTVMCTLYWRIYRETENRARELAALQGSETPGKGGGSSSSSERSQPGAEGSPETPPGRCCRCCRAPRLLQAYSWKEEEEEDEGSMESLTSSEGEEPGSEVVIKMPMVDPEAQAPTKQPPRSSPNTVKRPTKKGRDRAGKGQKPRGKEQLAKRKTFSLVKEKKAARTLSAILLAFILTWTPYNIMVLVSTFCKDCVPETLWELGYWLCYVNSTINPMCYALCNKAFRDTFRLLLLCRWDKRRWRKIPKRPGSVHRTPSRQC
KiSS-1 receptor (Homo sapiens), sequence (Q969F8 whole entry, looked up): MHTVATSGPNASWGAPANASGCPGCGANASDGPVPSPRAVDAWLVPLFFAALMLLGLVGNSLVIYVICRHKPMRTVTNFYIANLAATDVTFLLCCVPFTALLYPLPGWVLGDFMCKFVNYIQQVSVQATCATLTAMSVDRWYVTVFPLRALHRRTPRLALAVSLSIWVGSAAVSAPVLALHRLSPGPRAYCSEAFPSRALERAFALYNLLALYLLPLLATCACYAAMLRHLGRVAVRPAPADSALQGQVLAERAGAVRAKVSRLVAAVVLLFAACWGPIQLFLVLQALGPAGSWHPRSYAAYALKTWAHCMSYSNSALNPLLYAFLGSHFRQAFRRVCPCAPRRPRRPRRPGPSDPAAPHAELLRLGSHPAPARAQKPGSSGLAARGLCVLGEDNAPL
Gonadotropin-releasing hormone receptor (Homo sapiens), sequence (P30968 whole entry, looked up): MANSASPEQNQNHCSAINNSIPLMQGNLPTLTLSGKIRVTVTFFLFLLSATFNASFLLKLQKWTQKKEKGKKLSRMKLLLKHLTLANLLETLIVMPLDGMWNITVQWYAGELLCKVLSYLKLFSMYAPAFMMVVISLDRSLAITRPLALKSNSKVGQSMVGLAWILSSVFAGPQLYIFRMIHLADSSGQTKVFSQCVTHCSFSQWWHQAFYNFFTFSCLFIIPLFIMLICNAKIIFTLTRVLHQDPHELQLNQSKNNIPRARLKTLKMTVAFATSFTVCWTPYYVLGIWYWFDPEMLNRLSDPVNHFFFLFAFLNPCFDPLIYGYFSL

`Brc1ccc(Oc2cc(Br)c(Br)cc2Br)c(Br)c1`: the Potency result in experiment [1], in experiment [3], in experiment [4], in experiment [5], in experiment [6] and in experiment [7] was “inactive” each time. For the same compound, the Potency entry in experiment [8], in [9], in [10], in experiment [11], in experiment [12] and in experiment [13] was “inactive” throughout. Further, the Potency entry in experiment [14], in experiment [15], in experiment [16], in [17], in [18] and in experiment [19] was “inactive” in each case. Further, the Potency in experiment [2] is 12.3 µM (active).

Turning to `[N-]=[N+]=[N-]`, the Potency entry in experiment [1], in experiment [2], in experiment [3], in experiment [4], in [5] and in experiment [6] was “inactive” throughout. Further, the Potency result in experiment [7], in [8], in experiment [9], in experiment [10], in experiment [11] and in [12] was “inactive” in each case. For the same compound, the Potency entry in experiment [20], in [13], in experiment [15], in experiment [16], in [17] and in [18] was “inactive” in each case. Moreover, in [19], the Potency entry was “inactive”.

`COP(=O)(O)OC`: the Potency result in experiment [1], in [2], in experiment [3], in experiment [4], in experiment [5] and in [6] was “inactive” in each case. Moreover, the Potency entry in experiment [7], in experiment [8], in [9], in [10], in experiment [11] and in [12] was “inactive” each time. In addition, the Potency entry in experiment [20], in experiment [13], in experiment [15], in [17], in experiment [18] and in experiment [19] was “inactive” in each case.

For `Nc1ccncc1`, the Potency result in experiment [1], in experiment [2], in experiment [3], in experiment [4], in experiment [5] and in [6] was “inactive” in each case. For the same compound, the Potency result in experiment [7], in [8], in experiment [9], in experiment [10], in experiment [11] and in experiment [20] was “inactive” each time. For the same compound, the Potency result in [13], in experiment [14], in experiment [15], in [16], in [17] and in experiment [18] was “inactive” in each case. Also, the Potency entry in experiment [19] is “inactive”.

With `N#CCNCC#N`, the Potency entry in experiment [1], in experiment [2], in experiment [3], in experiment [4], in [5] and in [6] was “inactive” in each case. The Potency result in experiment [7], in experiment [8], in experiment [9], in experiment [10], in experiment [11] and in [12] was “inactive” throughout. Further, the Potency result in experiment [20], in experiment [14], in [15], in experiment [16], in experiment [17] and in experiment [18] was “inactive” in each case. Further, in [19], the Potency result is “inactive”.

For `Clc1ccc(C(Cl)(Cl)Cl)cc1`, the Potency result in experiment [1], in [2], in [3], in experiment [4], in [5] and in experiment [6] was “inactive” throughout. The Potency entry in experiment [7], in [8], in experiment [9], in experiment [10], in experiment [11] and in experiment [12] was “inactive” throughout. Moreover, the Potency entry in experiment [20], in [13], in [15], in experiment [16], in experiment [17] and in experiment [18] was “inactive” each time. In [19], the Potency entry is “inactive”.

Turning to `O=C(O)c1nc(Cl)ccc1Cl`, the Potency entry in experiment [1], in [2], in experiment [3], in [4], in experiment [5] and in experiment [6] was “inactive” each time. Besides, the Potency result in experiment [7], in [8], in [9], in experiment [10], in experiment [11] and in [12] was “inactive” each time. Further, the Potency entry in experiment [20], in experiment [13], in experiment [16] and in [19] was “inactive” each time.
